Assay results as given in PubChem BioAssay AID1159580 (chemical genetic matrix, 2015).
The campaign covered roughly 5,500 compounds. About 2,000 (36%) were called active. Inconclusive results (about 18%) are left out. No stated cut-off is given here; in the data, active means normalized growth mostly below about 0.91 (no sharp cut-off); inconclusive means no clear call, values can overlap the other calls; inactive means mostly above about 0.92. The list shows a part of the results.

Test: chemical genetic growth profiling, strain panel (AID 1159580);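 further: tested at 20 µM; growth read once vehicle control cultures reached saturation at 30 °C; 1 = growth at the plate median or of vehicle wells; lower values mean less growth of the strain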
Conditions: growth OD
[1] = S. cerevisiae deletion strains, locus YAL013W, strain DEP1, active compounds read low
[2] = S. cerevisiae deletion strains, locus YBR229C, strain ROT2, active compounds read low
[3] = S. cerevisiae deletion strains, locus YDL101C, strain DUN1, active compounds read low
[4] = S. cerevisiae deletion strains, locus YDL134C, strain PPH21, active compounds read low
[5] = S. cerevisiae deletion strains, locus YDR150W, strain NUM1, active compounds read low
[6] = S. cerevisiae deletion strains, locus YEL061C, strain CIN8, active compounds read low
[7] = S. cerevisiae deletion strains, locus YGR078C, strain PAC10, active compounds read low
[8] = S. cerevisiae deletion strains, locus YGR229C, strain SMI1, active compounds read low
[9] = S. cerevisiae deletion strains, locus YHR030C, strain SLT2, active compounds read low
[10] = S. cerevisiae deletion strains, locus YHR087W, strain rtc3, active compounds read low
[11] = S. cerevisiae deletion strains, locus YJR043C, strain POL32, active compounds read low
[12] = S. cerevisiae deletion strains, locus YJR075W, strain HOC1, active compounds read low
[13] = S. cerevisiae deletion strains, locus YLR039C, strain RIC1, active compounds read low
[14] = S. cerevisiae deletion strains, locus YLR058C, strain SHM2 (second series), active compounds read low
[15] = S. cerevisiae deletion strains, locus YLR085C, strain ARP6, active compounds read low
[16] = S. cerevisiae deletion strains, locus YLR262C, strain YPT6, active compounds read low
[17] = S. cerevisiae deletion strains, locus YML094W, strain GIM5, active compounds read low
[18] = S. cerevisiae deletion strains, locus YMR219W, strain ESC1, active compounds read low
[19] = S. cerevisiae deletion strains, locus YMR263W, strain SAP30, active compounds read low
[20] = S. cerevisiae deletion strains, locus YNL153C, strain GIM3, active compounds read low
[21] = S. cerevisiae deletion strains, locus YNL298W, strain CLA4 (second series), active compounds read low
[22] = S. cerevisiae deletion strains, locus YNL322C, strain KRE1, active compounds read low
[23] = S. cerevisiae deletion strains, locus YNR030W, strain Alg12, active compounds read low
[24] = S. cerevisiae deletion strains, locus YPL055C, strain LGE1, active compounds read low
[25] = S. cerevisiae deletion strains, locus YPL241C, strain CIN2, active compounds read low
[26] = S. cerevisiae deletion strains, locus YPR135W, strain CTF4, active compounds read low
[27] = S. cerevisiae deletion strains, locus YOL006C, strain TOP1, active compounds read low
[28] = S. cerevisiae strains, strain wild type, active compounds read low
[29] = S. cerevisiae deletion strains, locus YNL128W, strain TEP1, active compounds read low

Measured: normalized growth

COc1ccc(/C(C#N)=C/c2ccc(OC)c(OC)c2)cc1
inactive: [1] 0.953 | [2] 0.98 | [3] 0.985 | [4] 0.949 | [5] 0.951 | [6] 0.961 | [7] 0.968 | [8] 0.972 | [10] 0.962 | S. cerevisiae deletion strains, locus YJL187C, strain SWE1, active compounds read low 1 | [11] 0.964 | [12] 0.95 | [14] 0.998 | [17] 0.933 | [18] 0.998 | [19] 0.953 | [20] 0.969 | [21] 0.936 | [22] 0.994 | [23] 0.925 | [24] 0.9 | [25] 0.933 | [26] 0.698
active: [9] 0.548 | [13] 0.717 | [15] 0.768 | [16] 0.741

COc1ccc(/C=C(\C#N)c2nc3ccccc3[nH]2)cc1OC
inactive: [1] 0.947 | [2] 0.947 | [3] 0.961 | [4] 0.942 | [5] 0.934 | [6] 0.921 | [7] 0.948 | [9] 0.703 | [10] 0.912 | [11] 0.959 | [13] 0.817 | [14] 0.957 | [16] 0.851 | [17] 0.909 | [18] 0.971 | [19] 0.956 | [20] 0.975 | [21] 0.856 | [22] 0.95 | [23] 0.906 | [24] 0.885 | [26] 0.759 | [28] 0.94
active: [12] 0.859 | [15] 0.499 | S. cerevisiae deletion strains, locus YMR307W, strain GAS1, active compounds read low 0.609 | [27] 0.725 | [25] 0.857

COc1ccc(/C=N\NC(=O)CC#N)cc1OC
inactive: [1] 1 | [2] 1 | [3] 1.04 | [4] 0.999 | [5] 1.04 | [6] 0.985 | [7] 0.998 | [8] 1 | [9] 1.05 | [10] 0.996 | [11] 1.01 | [12] 1.01 | S. cerevisiae deletion strains, locus YKL190W, strain CNB1, active compounds read low 1 | [13] 1 | [14] 1.04 | [15] 0.957 | [16] 1.01 | [17] 0.998 | [18] 0.997 | [19] 1.04 | [29] 1.01 | [20] 1.03 | [21] 1.02 | [22] 1 | [23] 0.998 | [24] 1.15 | [25] 1.01 | [26] 1.29

N#C/C(=C\C=C\c1ccccc1)c1nc2ccccc2[nH]1
inactive: S. cerevisiae deletion strains, locus YAR019C, strain CDC15, active compounds read low 0.958 | S. cerevisiae deletion strains, locus YBL105C, strain PKC1, active compounds read low 0.969 | S. cerevisiae deletion strains, locus YBR135W, strain CKS1, active compounds read low 0.944 | S. cerevisiae deletion strains, locus YBR136W, strain MEC1, active compounds read low 0.962 | S. cerevisiae deletion strains, locus YBR160W, strain CDC28, active compounds read low 0.962 | S. cerevisiae deletion strains, locus YDL017W, strain CDC7, active compounds read low 0.961 | S. cerevisiae deletion strains, locus YDL028C, strain MPS1, active compounds read low 0.962 | [3] 0.973 | S. cerevisiae deletion strains, locus YDL108W, strain KIN28, active compounds read low 0.968 | S. cerevisiae deletion strains, locus YDL132W, strain cdc53, active compounds read low 0.964 | S. cerevisiae deletion strains, locus YDL214C, strain PRR2, active compounds read low 0.864 | S. cerevisiae deletion strains, locus YDR052C, strain DBF4, active compounds read low 0.966 | S. cerevisiae deletion strains, locus YDR054C, strain cdc34, active compounds read low 0.955 | S. cerevisiae deletion strains, locus YDR226W, strain ADK1, active compounds read low 0.962 | S. cerevisiae deletion strains, locus YDR477W, strain SNF1, active compounds read low 0.823 | S. cerevisiae deletion strains, locus YER123W, strain YCK3, active compounds read low 0.878 | S. cerevisiae deletion strains, locus YER133W, strain GLC7, active compounds read low 0.834 | S. cerevisiae deletion strains, locus YFL009W, strain cdc4, active compounds read low 0.964 | S. cerevisiae deletion strains, locus YFL029C, strain CAK1, active compounds read low 0.958 | S. cerevisiae deletion strains, locus YFR003C, strain YPI1, active compounds read low 0.976 | S. cerevisiae deletion strains, locus YFR019W, strain FAB1, active compounds read low 0.966 | S. cerevisiae deletion strains, locus YFR028C, strain CDC14, active compounds read low 0.956 | S. cerevisiae deletion strains, locus YGR040W, strain KSS1, active compounds read low 0.83 | S. cerevisiae deletion strains, locus YGR052W, strain FMP48, active compounds read low 0.916 | S. cerevisiae deletion strains, locus YGR092W, strain DBF2, active compounds read low 0.829 | S. cerevisiae deletion strains, locus YHR079C, strain IRE1, active compounds read low 0.848 | S. cerevisiae deletion strains, locus YHR082C, strain KSP1, active compounds read low 0.819 | S. cerevisiae deletion strains, locus YHR205W, strain SCH9, active compounds read low 0.818 | S. cerevisiae deletion strains, locus YIL147C, strain SLN1, active compounds read low 0.967 | S. cerevisiae deletion strains, locus YJL095W, strain BCK1, active compounds read low 0.729 | S. cerevisiae deletion strains, locus YJL128C, strain PBS2, active compounds read low 0.957 | S. cerevisiae deletion strains, locus YJL157C, strain FAR1, active compounds read low 0.886 | S. cerevisiae deletion strains, locus YJR016C, strain ILV3, active compounds read low 0.958 | S. cerevisiae deletion strains, locus YJR066W, strain TOR1 (second series), active compounds read low 0.871 | S. cerevisiae deletion strains, locus YJR066W, strain TOR1, active compounds read low 0.791 | S. cerevisiae deletion strains, locus YKL048C, strain ELM1, active compounds read low 0.904 | S. cerevisiae deletion strains, locus YKL067W, strain YNK1, active compounds read low 0.898 | S. cerevisiae deletion strains, locus YKL101W, strain HSL1, active compounds read low 0.882 | S. cerevisiae deletion strains, locus YKL193C, strain SDS22, active compounds read low 0.95 | S. cerevisiae deletion strains, locus YKL203C, strain TOR2, active compounds read low 0.878 | S. cerevisiae deletion strains, locus YLR133W, strain CKI1, active compounds read low 0.891 | S. cerevisiae deletion strains, locus YLR403W, strain SFP1, active compounds read low 0.86 | S. cerevisiae deletion strains, locus YML070W, strain DAK1, active compounds read low 0.864 | S. cerevisiae deletion strains, locus YMR001C, strain CDC5, active compounds read low 0.956 | S. cerevisiae deletion strains, locus YMR205C, strain PFK2 (second series), active compounds read low 0.901 | S. cerevisiae deletion strains, locus YMR277W, strain FCP1, active compounds read low 0.955 | S. cerevisiae deletion strains, locus YNL006W, strain LST8, active compounds read low 0.96 | S. cerevisiae deletion strains, locus YNL020C, strain ARK1, active compounds read low 0.896 | S. cerevisiae deletion strains, locus YNL161W, strain CBK1, active compounds read low 0.956 | S. cerevisiae deletion strains, locus YNL183C, strain NPR1, active compounds read low 0.793 | S. cerevisiae deletion strains, locus YNL207W, strain RIO2, active compounds read low 0.946 | S. cerevisiae deletion strains, locus YNL222W, strain SSU72, active compounds read low 0.957 | S. cerevisiae deletion strains, locus YNL307C, strain MCK1 (second series), active compounds read low 0.866 | S. cerevisiae deletion strains, locus YOL078W, strain AVO1, active compounds read low 0.954 | S. cerevisiae deletion strains, locus YOL136C, strain PFK27, active compounds read low 0.885 | S. cerevisiae deletion strains, locus YOR061W, strain CKA2, active compounds read low 0.908 | S. cerevisiae deletion strains, locus YOR119C, strain RIO1, active compounds read low 0.875 | S. cerevisiae deletion strains, locus YOR231W, strain MKK1, active compounds read low 0.828 | S. cerevisiae deletion strains, locus YOR329C, strain SCD5, active compounds read low 0.976 | S. cerevisiae deletion strains, locus YPL031C, strain PHO85, active compounds read low 0.824 | S. cerevisiae deletion strains, locus YPL153C, strain RAD53, active compounds read low 0.855 | S. cerevisiae deletion strains, locus YPL204W, strain HRR25, active compounds read low 0.827 | S. cerevisiae deletion strains, locus YPL209C, strain IPL1, active compounds read low 0.963 | S. cerevisiae deletion strains, locus YPR025C, strain CCL1, active compounds read low 0.952 | S. cerevisiae deletion strains, locus YPR106W, strain ISR1, active compounds read low 0.965 | S. cerevisiae deletion strains, locus YPR111W, strain DBF20, active compounds read low 0.944 | S. cerevisiae deletion strains, strain NNK1, active compounds read low 0.942 | S. cerevisiae deletion strains, strain TSCII, active compounds read low 0.952
active: [9] 0.673 | S. cerevisiae deletion strains, locus YLR113W, strain HOG1, active compounds read low 0.658 | S. cerevisiae deletion strains, locus YPL256C, strain CLN2, active compounds read low 0.767

O=C(NC(=S)Nc1ccc(Cl)cc1)c1ccc([N+](=O)[O-])o1
active: [26] 0.577
inactive: [1] 0.958 | [2] 0.975 | [3] 1.03 | [4] 0.999 | [5] 0.964 | [6] 0.98 | [7] 0.963 | [9] 0.714 | [10] 0.955 | [11] 0.985 | [12] 0.984 | [13] 0.899 | [14] 0.984 | [15] 0.892 | [16] 0.917 | [17] 0.945 | [18] 0.978 | [19] 0.985 | [29] 0.979 | [20] 0.999 | [21] 0.912 | [22] 0.96 | [23] 0.956 | [27] 0.999 | [24] 0.937 | [25] 1.08 | [28] 0.981
